For 40 molecules, inhibition results are on record in ChEMBL document CHEMBL3433997, “St. Jude Leishmania screening dataset” (2016).

The assay addresses Glucose transporter (Leishmania mexicana) (UniProt O61059). The assay can be described thus: ST_JUDE_LEISH: Cytotoxicity at 2uM final concentration against transgenic Leishmania Mexicana promastigotes LmGT2 that are glucose transport deficient and complemented with the L. Mexicana glucose transporter 2. Activity is measured by DNA content using SYBR green in vitro. Format: functional.
By inhibition is commonly meant the change of the read-out against control, counted positive when it falls. Take `OCCCCCCNc1nc(NCc2ccccc2-c2ccc(C(F)(F)F)cc2)nc(N2CCNCC2)n1`: the inhibition turned out to be 0.81%.
In the case of `O=C(NC1c2ccccc2Oc2ccccc21)c1ccccc1O` it was -0.01%.
Regarding `O=C(Nc1ccc(Cl)cc1)Nc1cccc(-c2cccc(-c3nc4cc(F)ccc4[nH]3)c2)c1`, the inhibition was found to be 6.45%.
As for `Fc1ccc(-c2csc3ncnc(Cl)c23)cc1`, the figure is -2.14%.
With `OCCNc1nc(Nc2cccc(O)c2)nc2ccccc12`, the inhibition turned out to be 4.01%.
Turning to `Cc1noc(C)c1-c1cccc(CNCc2cccc(-c3cccc(-c4nc5cc(C(F)(F)F)ccc5[nH]4)c3)c2)c1`, the inhibition turned out to be 0.61%.
Consider `CN(C)c1ccc(CN2CCC(CNC(=O)c3cc(-c4ccccc4Cl)cs3)C2)cc1` (stereo not given), for which the inhibition is 0.7%.
In the case of `COc1ccc2nc3cc(Cl)ccc3c(Nc3ccc(O)c(CN4CC5CCC(CC5)C4)c3)c2c1`, the inhibition was determined as 3.82%.
In the case of `N=C(N)Nc1ccc(NC(=O)Nc2ccc(NC(=N)N)cc2)cc1` it was 0.04%.
In the case of `CNCc1ccc(CN(C)c2nc(N)c3cc(OC)c(OC)cc3n2)cc1`, the inhibition came to 6.34%.
With `CCCNCc1ccc(-c2ccc(CN(C(=O)c3nn(-c4ccccc4)nc3C)C(C)CN(C)C)cc2)nc1` (stereo not given), the inhibition was determined as 6.31%.
For the molecule `COc1ccc(F)cc1-c1ccccc1CNC(=O)c1cnn(-c2ccc([N+](=O)[O-])cc2)c1C(F)(F)F`, the inhibition was found to be 4.07%.
In the case of `Cn1c(NC(=O)C2CCC(CNC(=O)c3ccc(O)c(-c4cccc([N+](=O)[O-])c4)c3)CC2)nc2ccccc21` (stereo not given) it was 2.44%; in that of `CC(Cc1ccc(OCC(=O)NCC2CCN(CCc3cccc(Cl)c3)CC2)cc1)NCCc1cccc(Cl)c1` (stereo not given), 1.92%; in that of `CCCCC(CC)NC(=O)[C@H]1CNCCN1C(=O)CCCc1ccccc1` (stereo not given in full), -0.61%.
In the case of `Cc1ccc(-n2nc3ccc(NC(=O)c4ccc([N+](=O)[O-])o4)cc3n2)cc1C`, the inhibition stood at 40.3%.
In the case of `O=C(NCCc1ccccc1)N(Cc1ccccc1-c1cccc(CNC2CCCC2)c1)C1CCN(Cc2ccccc2)CC1` it was 6.22%; in that of `CCOc1cccc(C(=O)Nc2nonc2-c2ccc(OC)c(OC)c2)c1`, 7.57%.
As for `CCOC(=O)c1c(NC(=O)c2ccccc2)sc2c(O)c(CNC3CCCCC3)ccc12`, the figure is -0.44%; as for `CC(N)(Cc1ccc(O)cc1)c1nnn[nH]1` (stereo not given), -0.23%; as for `Cc1cc(C(=O)Nc2ccc3c(ccn3C3CCCN(Cc4ccc(C(F)(F)F)cc4F)CC3)c2)no1` (stereo not given), -0.5%.
For the molecule `CCN(CC)CCCC(C)N=c1cc(C=Cc2ccccc2Cl)[nH]c2cc(Cl)ccc12` (stereo not given), the inhibition was 1.56%.
In the case of `Cc1cccc2nc(-c3ccc(-c4ccc(CNCc5ccccc5)cc4)cc3)[nH]c12`, the inhibition stood at 4.35%.
Take `O=C(Nc1cccc(Cl)c1)OC1CCCN2CCCCC12` (stereo not given): the inhibition was 9.42%.
As to `O=C(Nc1cc(Cl)cc(Cl)c1)c1cc(Cl)c(=O)n(Cc2cccc(Cl)c2)c1`, the inhibition is -1.24%.
For `CN(C)Cc1ccc(-c2cc3c(Nc4ccc(OCc5cccc(F)c5)c(Cl)c4)ncnc3s2)[nH]1`, the inhibition was found to be 2.33%.
`CC(C)C(=O)n1ncc2c3c(N)nc(N)nc3ccc21`: the inhibition was -0.01%.
As to `c1ccc(Oc2ccc(Nc3nncc4ccccc34)cc2)cc1`, the inhibition was -4.56%.
As for `O=C(NCCCCN1CCN(c2cccc(Cl)c2Cl)CC1)c1ccc2c(c1)CCN(C1CCC1)CC2`, the inhibition was -0.46%.
`CC(C)(CNCc1ccc(Cl)cc1)c1nc(-c2ccc(Cl)c(O)c2)c(-c2ccncc2)[nH]1`: the inhibition is -1.23%.
As for `O=C(Nc1cccc(-c2nn3ccccc3c2-c2ccnc(Nc3ccc(Cc4ccncc4)cc3)n2)c1)c1c(F)cccc1F`, the figure is 13.2%; as for `FC(F)(F)c1cccc(Nc2nc3ccccc3nc2Nc2cccc(C(F)(F)F)c2)c1`, 0.85%.
Turning to `CCCCCCCCOc1c(OCC)cc(Cc2cnc(N)nc2N)cc1OCC`, the inhibition came out at 2.94%.
In the case of `CC(C)(C)OC(=O)[C@H](CC(N)=O)NC(=O)c1ccc(-c2ccc(-c3nc4cc(C(F)(F)F)ccc4[nH]3)s2)cc1` it was 1.57%; in that of `CCOc1cc(Cc2cnc(N)nc2N)ccc1OC`, -0.73%.
For the molecule `O=C(NCc1ccc(C(=O)NC2CCCCCC2)cc1)c1ccc(O)c(-c2ccc(Cl)c(Cl)c2)c1`, the inhibition was found to be 0.44%.
For `N=C(N)c1cccc(OCCCOc2cccc(NC(=O)Nc3ccc([N+](=O)[O-])cc3)c2)c1`, the inhibition is 2.32%.
In the case of `COc1cccc2c(O)c(CNC3CCCCC3)ccc12` it was 1.11%; in that of `CCNC(C)(C)CN(Cc1ccc(-c2ccc(C(F)(F)F)cc2)cc1)C(=O)Cn1c(CCc2cccc(F)c2F)nc(=O)c2ccccc21`, 2.34%; in that of `CCC(CC)n1cc2c(ccc3nc(N)nc(N)c32)n1`, -4.05%.
